Test results from PubChem BioAssay (NCATS).
Results filed as inconclusive are left out. The source made the active and inactive calls. Calls follow the shape of the full dose curve.

These molecules were tested against Atrial natriuretic peptide receptor 1 (Homo sapiens) (UniProt P16066) (assay: Natriuretic polypeptide receptor (hNpr1) antagonism - Pilot CMLD screen (AID 1347052)). Conditions: HEK293 hNpr1 GloSensor cGMP luminescence, ANP-stimulated; series mostly up to 9.22 µM.
Protocol: In order to identify small molecular compounds that inhibit the hNpr1 receptor we developed a high-throughput assay to measure inhibition of the guanylate cyclase activity of the receptor. cGMP production was measured using a circular permutated Firefly luciferase (FLuc) enzyme functionally linked to the cGMP binding domain of human phosphodiesterase 5 (GloSensor technology pGS-40F, (Fan, F. et al. 2008). The cGMP-sensor was expressed in human embryonic kidney 293 (HEK-293) cells and FLuc activity was measured after stimulation with hNrp agonist peptide. hNrp agonists activates the receptor's associated guanylyl cyclase (GC) domain producing cGMP which then binds to the GloSensor resulting in FLuc activation, the enzymatic activity of which can be measured as bioluminescence with addition of luciferin substrate.
This assay was initially piloted by testing with a small library of specialty compounds.
PROTOCOL TABLES (as described by Inglese J, Shamu CE and Guy RK. 2007)
SEQUENCE No. (e.g., 1, 2, 3, etc.); […] (e.g., Cells, Incubation, Reagent, etc.); VALUE and DESCRIPTION.
1. Cells. Seed 1500 HEK293 cGMP-sensor cells expressing hNpr1 per well in 4uL into Greiner 1536-well white/solid bottom high base, tissue culture-treated plates.
2. Incubation. Incubate plated cells at 37C in 5% CO2, 95% RH overnight.
3. Reagent. Add 1uL per well GloSensor reagent from Promega (2% final concentration) or CO2 independent media vehicle control to respective columns of Greiner 1536-well plates.
4. Incubation. Incubate plated cells at room temperature for 2 h, protect from light.
5. Compounds. Library compounds and A-71915 control added at 23 nL per well, transferred by Pin Tool.
6. Incubation. Incubate plated cells for 30 min. at room temperature, protect from light.
7. Detector. GloSensor baseline pre-read luminescence measured using CCD-based camera (Viewlux).
8. Compound. Add 1uL of hNppA peptide to 0.1 nM final concentration to stimulate hNpr1 or CO2 independent media as vehicle control.
9. Incubation. Incubate treated cells at room temperature for 20 min., protect from light.
10. Detector. GloSensor post-hNppA luminescence measured using CCD-based camera (Viewlux).
NOTES (numbers refer to Sequence numbers above)
1. HEK293 cells expressing hNpr1 and GIP/pGS-40F grown to 85-95% confluence (48-72 h) in T175 culture flasks (CO2 independent media supplemented with 10% FBS, 1% Pen/Strep antibiotics and 1 ug/mL puromycin). Trypsinize and harvest cells from T175 culture flasks and filter through 40 um cell strainer. Cells counted with Invitrogen Countess (30,000,000 - 50,000,000 cells/flask). Cells diluted to a final concentration of 375 cells/uL in CO2 independent media and a Millipore multidrop used to dispense 1500 cells per well (4uL/well) into 13 1536-well Greiner White/Solid bottom, high base tissue-culture treated (TC) plates and one Aurora 1536-well Black/Clear bottom, low base, TC plate (for visual inspection of cell health throughout the duration of the assay).
2. Cells incubated overnight at ambient temperature, 24 h. at 37C in 95% RH incubator protected from light, covered with metal lid with gas-exchange holes.
3. Prepare GloSensor Reagent (Promega): Reconstitute GloSensor luciferase substrate by adding 8.2mL Hepes buffer to 250mg substrate, mix well, protect from light and stored at -80C. Prepare a fresh 12% GloSensor solution in CO2 independent supplemented plating media (see above). Mix well and store at ambient temperature, protected from light. 1uL 12% GloSensor Luciferase Reagent added (2% final concentration) to respective columns of 13 x 1536-well Greiner plate with BioRaptr, 1uL CO2 independent plating media added to respective columns as vehicle control with BioRaptr.
4. Cells incubated for 2 h. at ambient temperature, protected from light with metal lid with gas-exchange holes.
5. A-71915 stock solution prepared (10 mM in DMSO). […]

Atrial natriuretic peptide receptor 1 (Homo sapiens), sequence (P16066 whole entry, looked up, the tested form may be a part): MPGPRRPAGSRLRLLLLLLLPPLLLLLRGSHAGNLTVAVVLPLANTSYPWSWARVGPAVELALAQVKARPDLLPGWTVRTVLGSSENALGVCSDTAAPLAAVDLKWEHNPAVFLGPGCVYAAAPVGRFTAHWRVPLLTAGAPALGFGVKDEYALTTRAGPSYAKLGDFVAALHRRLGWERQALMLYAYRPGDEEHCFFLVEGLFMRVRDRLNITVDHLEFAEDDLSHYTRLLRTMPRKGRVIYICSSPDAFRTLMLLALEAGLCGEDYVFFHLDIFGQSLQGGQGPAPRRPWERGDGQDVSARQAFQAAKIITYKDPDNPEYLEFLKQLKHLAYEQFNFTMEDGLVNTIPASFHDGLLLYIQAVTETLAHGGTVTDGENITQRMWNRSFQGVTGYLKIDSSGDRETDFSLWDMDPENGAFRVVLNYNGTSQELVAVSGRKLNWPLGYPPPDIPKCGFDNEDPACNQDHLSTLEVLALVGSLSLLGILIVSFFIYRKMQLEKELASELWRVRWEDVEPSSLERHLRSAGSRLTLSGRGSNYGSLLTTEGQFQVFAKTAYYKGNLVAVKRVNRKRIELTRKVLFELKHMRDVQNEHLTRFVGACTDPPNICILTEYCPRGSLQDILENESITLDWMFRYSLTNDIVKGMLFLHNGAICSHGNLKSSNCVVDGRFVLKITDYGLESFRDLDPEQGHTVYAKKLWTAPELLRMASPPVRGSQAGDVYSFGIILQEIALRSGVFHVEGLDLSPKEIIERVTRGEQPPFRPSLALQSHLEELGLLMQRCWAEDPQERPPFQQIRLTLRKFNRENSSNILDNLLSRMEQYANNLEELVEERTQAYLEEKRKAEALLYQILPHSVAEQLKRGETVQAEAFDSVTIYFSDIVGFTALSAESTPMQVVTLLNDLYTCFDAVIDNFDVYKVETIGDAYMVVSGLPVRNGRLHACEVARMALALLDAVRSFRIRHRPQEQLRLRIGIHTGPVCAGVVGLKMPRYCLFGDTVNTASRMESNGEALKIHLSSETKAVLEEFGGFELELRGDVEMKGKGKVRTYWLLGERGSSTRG

Potency, inactive:
COc1cccc([C@H]2Oc3ccc(OC)cc3C(=NOC[C@@H](O)COCc3ccco3)[C@H]2O)c1
COc1cccc([C@H]2Oc3ccc(OC)cc3C(=NOCC[C@@H]3C=C[C@H](OC(C)=O)[C@@H](COC(C)=O)O3)[C@H]2O)c1
C=CCN1C(=O)CC[C@@]23C1=NC(C(=O)OC)=C(C(=O)OC)[C@@H]2N(C)c1ccccc13
O=C1C[C@@H](c2ccccc2)[C@H](c2ccc(Br)cc2)O1
COC(=O)[C@@]1(C=C2c3ccc(OC)cc3[C@@H](OC)[C@@H]2C)[C@@H]2C=CC[C@@H]21
C=CC1=C2C=C(C3CC3)N(C3CCCCC3)C=C2C(=O)C(C)(OC(=O)c2ccco2)C1=O (stereo not given)
COC1=CC2C(=O)C(C1=O)C1c3ccccc3CC21 (stereo not given)
CCN1C(=O)N[C@@H](c2ccccc2)[C@@H](C(=O)OC)[C@H]1C
C=CCN1c2ccccc2[C@]23C[C@@H](C(=O)OC)N(C(=O)Nc4ccccc4F)C2=NC(C(=O)OC)=C(C(=O)OC)[C@H]13
COCOc1ccc(Br)cc1C(=O)[C@@H]1O[C@@H]1c1cccc(OC)c1
COC(=O)[C@@H]1CC[C@H](C)[C@@H](c2ccc(C)cc2)N1C(=O)c1ccc(C=NOC[C@@H](O)COCc2ccco2)cc1
CCN(CC)CCCN=C1NC(c2ccccc2)C(C(=O)OC)=C(C)N1CC (stereo not given)
CCN1C(=O)NC(c2cccc(C(F)(F)F)c2)C(C(=O)OC)=C1C (stereo not given)
COC(=O)[C@@H](O)CC[C@@H](C)Cc1c(OC)c(OC)c(C)c(OC)c1OC
COC(=O)N[C@@H](c1cccs1)C(C(C)=O)C(=O)OC (stereo not given in full)
CCO[C@@H]1C[C@@]1(C=C[C@@H](C)[C@H](OC)c1ccccc1Br)C(=O)OC
CC(Nc1oc(-c2ccccc2)nc1C(C)(C)C)c1ccccc1 (stereo not given)
CC1(C)CC(=O)C2=C(C1)O[C@@]1(CCCCN3C(=O)c4ccccc4C3=O)Cc3cc(C#N)ccc3[C@H]2O1
CC[C@H](C)[C@@H](NC(=O)O[C@H]1C(=O)c2ccc(OC)cc2O[C@@H]1c1ccc2c(c1)OCO2)C(=O)OC
CCCCCCc1cc2cc(OC)c(OC)cc2c2c(C(=O)OC)c(C(=O)OC)c(C(=O)OC)n12
COc1cc(OC)c([C@@H]2O[C@H](CO)[C@@H](O)[C@H](O)[C@@H]2O)c(OC)c1
O=S(=O)(CCc1ccccc1)c1ccccc1
COc1ccc(O[C@H]2C=C[C@@H](c3ccccc3)O[C@H]2COC(=O)CCC(C)=NO[C@H](C)c2cn([C@@H]3COC[C@@H]3O)nn2)cc1
CC(CCN1CCCc2nc(C)c(C)cc21)=NO[C@H](C)c1cn([C@H](CO)Cc2ccccc2)nn1
C=CCN1c2ccccc2[C@]23C[C@@H](C(=O)OC)N(C(=O)Nc4ccc(C(F)(F)F)cc4)C2=NC(C(=O)OC)=C(C(=O)OC)[C@H]13
CCN1C(=NCc2ccccc2)NC(c2cccc(C(F)(F)F)c2)C(C(=O)OC)=C1C (stereo not given)
COC(=O)CC=C1c2ccc3c(c2[C@@H](OC)[C@@H]1C)OCO3
CC(C)(C)c1nc(-c2ccccc2)oc1Nc1ccc2ccccc2c1
COC(=O)[C@H]1[C@@H](c2ccccc2)NC(=O)N(Cc2ccccc2)[C@@H]1C
COC(=O)CC1c2ccccc2C=C(C2CC2)N1C(=O)OC (stereo not given)
COC(=O)[C@@]1(C=C2c3ccc(F)cc3[C@@H](OC)[C@@H]2C)[C@@H]2OCCC[C@@H]21
O=C(NN=C1C[C@@H](O)[C@H](O)[C@H]2[C@@H]3C(=O)N(c4cccc(Oc5ccccc5)c4)C(=O)[C@@H]3CC[C@H]12)OCc1ccccc1
C#CCCCON=C1C[C@@H](O)[C@H](O)[C@H]2[C@@H]3C(=O)N(C4CCCCC4)C(=O)[C@@H]3CC[C@H]12
COC(=O)CCCC1=CC2=CC(=O)C(C)(OC(=O)c3cccs3)C(=O)C2=CN1CCN1CCOCC1 (stereo not given)
CCN1C(=NCCc2ccccn2)NC(c2cccs2)C(C(=O)OC)=C1C (stereo not given)
COC(=O)C1=C(C)N(Cc2ccccc2)C(=NCc2cc(OC)c(OC)c(OC)c2)NC1c1cccc(F)c1 (stereo not given)
CCOC(=O)CN1C(=O)NC(c2cccs2)C(C(=O)OC)=C1C (stereo not given)
CCCC[C@]12Cc3cc(C#N)ccc3[C@H](O1)c1c(cc(C)n(Cc3ccccc3)c1=O)O2
O=C(NC(CC1=CCCCC1)c1ccc2ccccc2c1)C(F)(F)F (stereo not given)
O=C1Nc2cccc(Br)c2[C@@]12O[C@H](COc1ccccc1)CC1=CCCC12 (stereo not given in full)
